PI5P4K alpha inh = blocks human PI5P4K alpha kinase activity | P48426 | PI5P4Kalpha enzyme, ADP-Glo luminescence, 60 min; stronger effect = lower value | max response, % | 1.2% of 330,000 active; active = max response of -50% or lower; inconclusive = between -30% and -50%; inactive = -30% or higher; also: value at the top dose of about 77 µM
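Quantitative HTS of the MLSMR library against PI5P4Kalpha with substrate. ATP added last at 5 microM final; room temperature, 60 minutes. Remaining ATP depleted, ADP converted and read as luminescence.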
POLB inh = inhibitors of human DNA polymerase beta; Potency, µM (top dose mostly 114 µM), hits mostly inhibitors; Pol beta primer extension/strand displacement, fluorescence kinetic; 1.3% of 340,000 active; AID 485314
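Kinetic readout of DNA synthesis with strand displacement by Pol beta. Compound and 10 nM enzyme sit 15 min at room temperature; 50 nM substrate starts the reaction, read immediately and at 10 min.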
POLH inh = inhibitors of human DNA polymerase eta; 1.2% of 390,000 active; Q9Y253; AID 588591; Potency, µM (highest dose often 114 µM), most hits filed as inhibitors; recombinant Pol eta, fluorescent DNA replication assay
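Pol eta (10 nM) was preincubated with compounds for 15 min at room temperature, after which fluorescent replication substrate (50 nM final) was added to start the reaction. Fluorescence was read kinetically at 0 and 10 min.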
Pol kappa inh = DNA polymerase kappa (human) inhibition; purified Pol kappa, fluorescent DNA synthesis assay, 10 min; Potency, µM (top dose mostly 107 µM), most hits filed as inhibitors; 0.53% of 400,000 active; AID 588579
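10 nM Pol kappa was preincubated with compounds for 15 min at room temperature. Reaction started with 50 nM (final) substrate. Fluorescence read kinetically at 0 and 10 min.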
ALOX12 inh = ALOX12 (human) lipoxygenase inhibition; purified 12hLO, xylenol orange hydroperoxide absorbance; 1.1% of 580,000 active; P18054; AID 1671190; Potency, µM (top dose mostly 108 µM), most hits filed as inhibitors
Target sequence (P18054 whole entry, looked up): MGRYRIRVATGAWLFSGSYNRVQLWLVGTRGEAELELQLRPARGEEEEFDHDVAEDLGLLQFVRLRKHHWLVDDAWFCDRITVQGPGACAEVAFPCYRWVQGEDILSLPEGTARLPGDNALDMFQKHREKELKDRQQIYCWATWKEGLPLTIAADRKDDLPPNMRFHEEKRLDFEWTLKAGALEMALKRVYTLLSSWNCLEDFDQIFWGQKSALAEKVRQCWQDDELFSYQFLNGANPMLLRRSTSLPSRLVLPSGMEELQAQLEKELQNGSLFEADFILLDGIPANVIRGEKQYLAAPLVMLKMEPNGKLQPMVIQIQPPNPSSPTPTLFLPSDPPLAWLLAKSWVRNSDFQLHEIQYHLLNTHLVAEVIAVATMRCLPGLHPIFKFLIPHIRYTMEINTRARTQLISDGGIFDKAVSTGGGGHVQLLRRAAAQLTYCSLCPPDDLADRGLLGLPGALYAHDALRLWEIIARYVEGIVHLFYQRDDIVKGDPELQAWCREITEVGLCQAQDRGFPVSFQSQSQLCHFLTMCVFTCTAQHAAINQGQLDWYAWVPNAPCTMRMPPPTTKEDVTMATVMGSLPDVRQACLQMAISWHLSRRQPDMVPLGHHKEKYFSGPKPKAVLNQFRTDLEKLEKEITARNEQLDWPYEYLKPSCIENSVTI
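Hydroperoxide product was detected by ferrous iron/xylenol orange as the 573 to 405 nm absorbance ratio. Arachidonic acid at 40 uM (final) was turned over for 30 min at room temperature by 150 nM human 12hLO, pH 7.0 Hepes buffer, after 15 min compound preincubation.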
Pol iota inh = DNA polymerase iota (human) inhibition. Q9UNA4. Pol iota fluorescent replication assay, 10 min. Potency, µM (series often up to 115 µM), usual class: inhibitors. 1% of 390,000 active. AID 588590
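Pol iota at 10 nM preincubated 15 min with compounds at room temperature; reaction started with fluorescent substrate, 50 nM final. Fluorescence read kinetically at 0 and 10 min; buffer-only wells as negative control.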
A number is an active result; i = inactive; ? = inconclusive; nt = no result given; ! = not active in a repeat; [ ] = another dose, or the depositor's remark. Shown are actives, neighbours in structure and some others; about 2.9% of the full set was active somewhere. Unless noted, calls follow the shape of the dose curve; as a rule, active = well fitted inhibition curve with a large enough effect; inconclusive = small, poorly fitted or top-dose-only effect, or another doubt; inactive = no such curve, though single readings can be large or run the other way.

SMILES | PI5P4K alpha inh | POLB inh | POLH inh | Pol kappa inh | ALOX12 inh | Pol iota inh
Cc1c(Cl)c([N+](=O)[O-])nn1CCCC(=O)Nc1c(Cl)cccc1Cl | i | i | i | i | i | i
CCCC[n+]1ccn(-c2nc3ccccc3nc2[N-]S(=O)(=O)c2ccccc2)c1 | nt | i | i | i | i | ?
Cc1ccc(NC(=O)C2CCN(S(=O)(=O)c3cc([N+](=O)[O-])ccc3Cl)CC2)nc1 | i | nt | ? | ? | i | ?
CC(/C=N/n1c(-c2cccnc2)n[nH]c1=S)=C\c1ccccc1 | i | i | i | i | i | i
CCCCCCCCCC(=O)Nc1ccc(C)c(C)c1 | nt | nt | nt | nt | i | nt
COc1cc(OC)c(C2CC(=O)N3CN(c4ccccc4C)CSC3=C2C#N)cc1OC (centres undefined) | nt | i | nt | nt | i | nt
CCc1ccc(NC(=O)c2ccc3c(c2)C(=O)N(Cc2ccco2)C3=O)cc1 | ? | 20µM | 20µM | 50µM | ? | ?
CCOc1cc(/C=C2\SC(=S)N(NC(=O)c3cccnc3)C2=O)ccc1O | i | ? | ? | i | ? | 28µM
C=CCn1c(SCC(=O)c2ccccc2)nnc1-c1ccc2c(c1)OCO2 | i | 50.1µM | i | i | ? | ?
CCCC(=O)OC/C=C(\C)CCC=C(C)C | nt | nt | nt | nt | i | nt
COc1ccc(/C=C/C(=O)NCc2ccc(C)cc2)cc1 | nt | nt | nt | nt | i | nt
CC(C)NC(=S)N/N=C/c1sc(N2CCCCC2)nc1-c1cccs1 | i | i | ? | i | 35µM | i
C=CCOc1ccc(-c2n[nH]c(=S)o2)cc1 | -60.0 | i | i | i | ? | i
COc1cccc2c1C(=O)c1c(O)c3c(c(O)c1C2=O)C[C@@](O)(C(=O)CO)C[C@@H]3O[C@H]1C[C@H](N)[C@@H](O)[C@H](C)O1 | i | nt | ? | ? | i | 39.8µM
O=C(NCCc1csc(-c2ccc(C(F)(F)F)cc2)n1)C(=O)Nc1ccccc1F | nt | nt | nt | nt | i | nt
CN(C)S(=O)(=O)N(CC(=O)NCCSc1ccc(Cl)cc1)c1ccccc1 | nt | 22µM | ? | i | i | ?
CC(C(=O)NC1C(=O)N2C(C(=O)O)=C(CSc3nnnn3C)CSC12)n1cc(Cl)cn1 (centres undefined) | i | ? | 35µM | i | i | ?
COc1ccccc1NS(=O)(=O)c1cc(NC(=O)CNC(=O)c2ccc(C)s2)ccc1Cl | i | i | ? | i | i | 79µM
CCc1c(C)sc(NC(=O)C2CC2)c1C#N | nt | nt | nt | nt | 28µM | nt
COc1cccc(/C=N/Nc2ncnc3c2[nH]c2ccc(C)cc23)c1OC | i | ? | ? | ? | i | 13µM
COc1cc(/C=C2\SC(=S)N(N3CCOCC3)C2=O)ccc1O | i | i | ? | i | i | ?
Cc1cc(C(=O)CSc2nnnn2C2CCCC2)c(C)n1Cc1ccco1 | nt | nt | nt | nt | i | nt
O=C(c1ccc(COc2ccccc2Cl)o1)N1CCN(Cc2ccc3c(c2)OCO3)CC1 | i | i | i | i | 45µM! | ?
Cc1cc(OC(=O)c2ccc(Cl)cc2Cl)c([N+](=O)[O-])c(=O)[nH]1 | i | i | i | i | ? | i
COc1ccc(C2CC(=O)N3CN(C4CCCCC4)CSC3=C2C#N)c(OC)c1 (centres undefined) | nt | i | i | i | 40µM | 7.9µM
SMILES | PI5P4K alpha inh | POLB inh | POLH inh | Pol kappa inh | ALOX12 inh | Pol iota inh
O=C(/C=C/c1cccs1)N(Cc1ccco1)C1CC1 | nt | nt | nt | nt | i | nt
Cc1cc2cc(CNC(=S)Nc3ccc(OC(F)F)cc3)ccc2n1C | i | i | i | i | 35.5µM | i
C/C(=N\OCC(=O)OC(C)C(=O)Nc1ccc(C)c(S(=O)(=O)N2CCOCC2)c1)c1ccc2c(c1)OCO2 (centres undefined) | i | nt | 56µM | i | i | ?
O=C(NCc1ccccc1)C1CCN(S(=O)(=O)c2cc([N+](=O)[O-])ccc2Cl)CC1 | i | i | i | i | ? | i
CCCC(=O)N1Cc2ccccc2CC2(CCCCN2CC)C1 (centres undefined) | nt | nt | nt | nt | i[6.33 µM] | nt
N#C/C(=C/c1ccc(O)c(O)c1)C(=O)NCc1ccc(Cl)cc1 | ? | i | ? | i | 25µM | ?
O=C(c1ccccc1F)N(Cc1ccco1)c1ccc(O)cc1 | nt | nt | nt | nt | i | nt
CC1=NN(c2ccccc2)C(=O)/C1=C\c1ccc(Br)s1 | i | i | 89.1µM | i | i | ?
Cc1ccc(S(=O)(=O)c2c(N)n(-c3ccccc3)c3nc4ccccc4nc23)cc1 | i | i | i | i | ? | i
COC(=O)c1sc(-c2ccc(C(C)(C)C)cc2)cc1NC(=O)CSCC(=O)O | i | i | 89.1µM | i | ? | 79.4µM
CN(C)S(=O)(=O)N(CC(=O)N(Cc1ccccc1)Cc1ccccc1)c1ccccc1 | nt | 22µM | ? | ? | i | ?
O=[N+]([O-])c1cccc(/C=C/c2ccccc2)c1 | nt | nt | nt | i | nt | i
CC(=O)OCC1OC(n2cc(F)c(=O)[nH]c2=O)C(OC(C)=O)C1OC(C)=O (centres undefined) | i | nt | i | i | i | i
COCC1CCN(Cc2c(C(=O)N3CCc4ccccc4C3)nc3ccc(Cl)cn23)C1 (centres undefined) | i | ? | ? | ? | i | 40µM
O=C(NC1CCCCC1)c1nc(Cl)ccc1Cl | nt | nt | nt | nt | i | nt
Cc1cc(N2C(=O)CC(N3CCN(c4ccc(C(=O)c5cccs5)cc4)CC3)C2=O)no1 (centres undefined) | i | i | i | i | 32µM | i
O=C(Nc1ccc(Cl)cc1)c1nn(Cc2ccccc2)c(=O)c2ccccc12 | nt | nt | nt | nt | i | nt
COc1ccc(CNc2cccnc2Cl)cc1 | i | nt | nt | nt | i | nt
COC(=O)c1ccc(Cl)cc1NC(=O)N(Cc1ccc(OC)cc1)C1CCN(C(C)=O)CC1 | nt | i | i | i | i | i
CC1=NN(c2ccccc2)C(=O)/C1=C/c1cccs1 | i | i | i | i | i | 1.26µM
O=[N+]([O-])c1ccc(-[n+]2ccc3ccccc3c2)c([N+](=O)[O-])c1 | ? | nt | i | 79.4µM | ? | ?
O=c1c(-c2ccc(O)cc2O)coc2cc(O)cc(O)c12 | i | 32µM | ? | ? | i | ?
COc1ccc(CN2CCC(Cc3ccccc3)CC2)cc1OC | i | i | i | i | ? | i
CCOc1ccc(NC(=O)CCS(=O)(=O)c2ccc(Br)s2)cc1 | nt | 28µM | ? | i | ? | i
COCCN=c1scc(-c2cccs2)n1/N=C/c1ccc(O)c(O)c1O | ? | 4.5µM | ? | ? | ? | ?
CC(=O)Nc1cccc(C(C)NCc2csc(C)n2)c1 (centres undefined) | nt | nt | nt | nt | 2µM | nt
COc1cccc(Nc2nc(-c3ccc(CNC(C)=O)cc3)cs2)c1 | nt | nt | nt | nt | 16µM | nt
CC(C)OC(=O)CN1C(=O)S/C(=C/c2ccc(N3CCCCC3)o2)C1=O | nt | i | i | i | ? | ?
O=C(NC(=S)NCCC1=CCCCC1)c1ccccc1Br | -53.8 | i | ? | i | 15.8µM | i
COc1ccc(-n2ccc(=O)c(C(=O)Nc3ccc(S(=O)(=O)Nc4nccs4)cc3)n2)cc1 | i | ? | i | i | ? | ?

Bioassay records (PubChem)
